Assay [1] deals with Estrogen receptor beta (Homo sapiens) (UniProt Q92731). Kind of assay: qHTS assay to identify small molecule agonists of the estrogen receptor beta (ER-beta) signaling pathway (AID 1259377; active = well fitted activation curve with a large enough effect in the signal ratio in the repeat runs, not every such curve was filed as active; the % refers to the signal ratio). In short, it runs like this: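 ER-beta-UAS-bla HEK293T cells in medium with 2% charcoal-stripped FBS were exposed to compounds for 16 h at 37C. Beta-lactamase reporter activity was read as fluorescence after 2 h with LiveBLAzer B/G FRET substrate at room temperature.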
On the technique in general: Quantitative high-throughput screening tests each substance at several concentrations.

A short description of assay [2]: qHTS assay to identify small molecule agonists of the androgen receptor (AR) signaling pathway in the presence of an antagonist - cell viability counter screen (AID 1259379).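 Also: MDA-kb2 human breast cancer cells carrying an MMTV luciferase reporter; series mostly up to about 92 µM; nearly all actives have a fitted effect of over 25% in size.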 In short, it runs like this:
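MDA-kb2 human breast carcinoma cells (stable MMTV-luciferase, AR/GR responsive) were seeded 3,000 cells/well, pre-incubated 5 hr at 37C without CO2, then given 3.0uM nilutamide and compounds at 15 concentrations for 16 hr. Viability was read by CellTiter-Fluor fluorescence.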

A short description of assay [3]: qHTS assay to identify small molecule agonists of the estrogen receptor beta (ER-beta) signaling pathway - cell viability counter screen (AID 1259380). Also: nearly all actives have a fitted effect of over 30% in size. Also: potency is read from the fitted curve at half-maximal effect. In short, it runs like this: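 ER-beta-UAS-bla HEK293T cells in medium with 2% charcoal-stripped FBS were preincubated 6 hr at 37C, dosed with compound in DMSO for 16 hr, then after the bla read, CellTiter-Glo was added for 30 min at room temperature; luminescence recorded.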

The nature of assay [4]: qHTS assay to identify small molecule antagonists of the estrogen receptor beta (ER-beta) signaling pathway - cell viability counter screen (AID 1259382).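 Also: HEK293T cells carrying ER-beta-UAS-bla reporter stimulated with estradiol; series mostly up to about 92 µM; nearly all actives have a fitted effect of over 55% in size.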 In short, it runs like this: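 ER-beta-UAS-bla HEK293T cells (2,000/well, 2% charcoal-stripped FBS) were pre-incubated 6 hr at 37C, then given compound plus 1nM final 17-beta-estradiol for 16 hr. Viability was read in the same wells by CellTiter-Glo luminescence after 30 min at room temperature.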

The target of assay [5] is Estrogen receptor (Homo sapiens) (UniProt P03372). Description: qHTS assay to identify small molecule agonists of the estrogen receptor alpha (ER-alpha) signaling pathway in the presence of an antagonist (AID 1259383; calls by dose curve; also: top concentration of the series differs between compounds; nearly all actives have a fitted effect of over 15% in size). In short, it runs like this: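 VM7Luc4E2 cells (endogenous full-length ER-alpha, 4×ERE-luciferase) were precultured 5 days in phenol red-free medium with 10% charcoal-stripped FBS, given 10.0nM ICI-182,780 (final), then treated with compounds at 15 concentrations for 22hr at 37C; luminescence read with ONE-Glo.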

The nature of assay [6]: qHTS assay to identify small molecule agonists or antagonists of the thyroid stimulating hormone receptor (TSHR) signaling pathway - wild type cell line counter screen (AID 1259384; calls by dose curve). The method in brief: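 Wild-type Hek293 cells, 800/well, 18 h at 37C, then compound with Ro20-1724 for 30 min RT. cAMP by HTRF (cAMP-d2/anti-cAMP cryptate), 1 h RT, fluorescence read. 15 concentrations, triplicates.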

Assay [7] has as its target Thyrotropin receptor (Homo sapiens) (UniProt P16473). Description: qHTS assay to identify small molecule antagonists of the thyroid stimulating hormone receptor (TSHR) signaling pathway (AID 1259385; calls by dose curve; also: nearly all actives have a fitted effect of over 20% in size). In short, it runs like this:
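TSHR-HEK293 cells (800/well) plated 18 h, then compounds with Ro20-1724 and TSH at 1.5 ng/mL final, 30 min at room temperature. cAMP quantified by HTRF (cAMP-d2/anti-cAMP-cryptate, 1 h); 15 concentrations in triplicate.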

Assay [8] can be described thus: qHTS assay to identify small molecule agonists of the estrogen receptor alpha (ER-alpha) signaling pathway in the presence of an antagonist - cell viability counter screen (AID 1259386).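 Also: series mostly up to about 92 µM; cells exposed to compounds for 22 h at 37 °C before the viability read; nearly all actives have a fitted effect of over 30% in size.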 In short, it runs like this: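 VM7Luc4E2 cells (endogenous full-length ER-alpha, 4×ERE-luciferase) were held 5 days in phenol red-free medium with 10% charcoal-stripped FBS, plated, then given 10.0nM ICI-182,780 and compounds at 15 concentrations for 22hr at 37C; viability read by CellTiter-Fluor fluorescence.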

Assay [9] deals with Progesterone receptor (Homo sapiens) (UniProt P06401). Kind of assay: qHTS assay to identify small molecule agonists of the progesterone receptor (PR) signaling pathway (AID 1346784; calls by dose curve; also: nearly all actives have a fitted effect of over 30% in size). In short, it runs like this:
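PR-UAS-bla HEK 293T cells (beta-lactamase reporter under UAS) in 2% charcoal-stripped FBS, dosed with 23 nL compound after 6 hr, incubated 16hr at 37C. LiveBLAzer B/G FRET substrate added, fluorescence read after 2 hours.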

For assay [10] the target is unchanged. Description: qHTS assay to identify small molecule antagonists of the progesterone receptor (PR) signaling pathway (AID 1346795; active = well fitted inhibition curve with a large enough effect in the signal ratio in the repeat runs, not every such curve was filed as active; the % refers to the signal ratio). The method in brief: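 PR-UAS-bla HEK293T cells with beta-lactamase reporter under UAS control, in 2% charcoal-stripped FBS, treated with compounds plus 1 nM promegestone (R5020, final) for 16 hr at 37C. Read-out: FRET beta-lactamase substrate fluorescence after 2 hr at room temperature.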

Assay [11] is described as follows: qHTS assay to identify small molecule antagonists of the progesterone receptor (PR) signaling pathway - cell viability counter screen (AID 1346798). Also: series mostly up to about 92 µM; nearly all actives have a fitted effect of over 50% in size. The method in brief:
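PR-UAS-bla HEK293T cells, 3,000/well in 2% charcoal-stripped FBS medium, dosed with compounds plus R5020 agonist and incubated 16 h at 37C. Viability then measured in the same wells by CellTiter-Glo luminescence after 30 min at RT.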

Assay [12] in a line: qHTS assay to identify small molecule agonists of the progesterone receptor (PR) signaling pathway - cell viability counter screen (AID 1346799; calls by dose curve; also: nearly all actives have a fitted effect of over 45% in size). The method in brief:
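Counter screen in the PR-UAS-bla HEK293T wells (2% charcoal-stripped FBS, 16 h compound exposure at 37 C) after the bla read. CellTiter-Glo added, 30 min at room temperature, luminescence read as cell viability.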

The nature of assay [13]: qHTS assay to identify small molecule antagonists of the TGF-beta/Smad signaling pathway - cell viability counter screen (AID 1346824). Also: nearly all actives have a fitted effect of over 50% in size. In short, it runs like this: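 SBE-bla HEK 293T cells, incubated overnight, then compound plus 0.25 ng/mL TGF-beta1 (stock added) for 5 hr at 37 C. Viability was read in the same wells by CellTiter-Glo luminescence after 30 min at room temperature.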

The target of assay [14] is Thyrotropin-releasing hormone receptor (Homo sapiens) (UniProt P34981). Kind of assay: qHTS assay to identify small molecule antagonists of the thyrotropin-releasing hormone receptor (TRHR) signaling pathway (AID 1346877; active = well fitted inhibition curve with a large enough effect in the repeat runs, not every such curve was filed as active; also: series mostly up to about 51 µM). In short, it runs like this:
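TRHR-expressing HEK293 cells were seeded, cultured 18 h at 37 °C, then loaded with calcium dye for 2 h. Compounds were pre-incubated 5 min at room temperature before 1 nM TRH (final) was added, and kinetic fluorescence was recorded for 3 min.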

Assay [15] shares this target. Description: qHTS assay to identify small molecule agonists of the thyrotropin-releasing hormone receptor (TRHR) signaling pathway (AID 1346891; calls by dose curve; also: series mostly up to about 58 µM). The method in brief: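 HEK293 cells expressing TRHR plated 18 h at 37 C/5% CO2, calcium dye-loaded 2 h at 37 C, then compound added (agonist mode); kinetic calcium fluorescence read 3 min at 1 s intervals; 15 concentrations in triplicate.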

A short description of assay [16]: Human pregnane X receptor (PXR) small molecule agonists, qHTS cell viability counter screen (AID 1346977). Also: nearly all actives have a fitted effect of over 50% in size. The method in brief: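 PXR-Luc HepG2 cells (2,000/well, 5% charcoal-stripped FBS) preincubated 5 hr, then exposed to compounds 24 hr at 37 C. Viability read in the same wells by CellTiter-Fluor fluorescence, reagent added at 23 hr, 1 hr incubation.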
The nature of assay [17]: qHTS assay to identify small molecule agonists of the TGF-beta/Smad signaling pathway - cell viability counter screen (AID 1346829). Also: top concentration of the series differs between compounds; nearly all actives have a fitted effect of over 45% in size. In short, it runs like this:
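Luminescence from CellTiter-Glo, read after a 30 min room-temperature incubation, gives cell viability of SBE-bla HEK 293T cells treated 5 hr with compounds at 37 C.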

The nature of assay [18]: qHTS assay to identify small molecule agonists of the TGF-beta/Smad signaling pathway (AID 1346859; active = well fitted activation curve with a large enough effect in the signal ratio in the repeat runs, not every such curve was filed as active; the % refers to the signal ratio; also: series mostly up to about 77 µM). In short, it runs like this:
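SBE-bla HEK293T cells plated overnight, then compound exposure for 5 h at 37 C. Beta-lactamase reporter read with LiveBLAzer B/G FRET substrate after 2 h at room temperature, fluorescence at 405 nm excitation, 460/530 nm emission.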

Records with an inconclusive call do not appear. A structure can be active in one record and inactive in another. Activity calls are given as the source filed them. Unless noted, calls follow the shape of the dose curve; as a rule, active = well fitted curve in the direction sought with a large enough effect in the repeat runs; inconclusive = weak or mixed curves; inactive = no such curve, though single readings can be large; an effect the other way counts as inactive or inconclusive.

Chain of Estrogen receptor beta (Homo sapiens) (Q92731 whole entry, looked up): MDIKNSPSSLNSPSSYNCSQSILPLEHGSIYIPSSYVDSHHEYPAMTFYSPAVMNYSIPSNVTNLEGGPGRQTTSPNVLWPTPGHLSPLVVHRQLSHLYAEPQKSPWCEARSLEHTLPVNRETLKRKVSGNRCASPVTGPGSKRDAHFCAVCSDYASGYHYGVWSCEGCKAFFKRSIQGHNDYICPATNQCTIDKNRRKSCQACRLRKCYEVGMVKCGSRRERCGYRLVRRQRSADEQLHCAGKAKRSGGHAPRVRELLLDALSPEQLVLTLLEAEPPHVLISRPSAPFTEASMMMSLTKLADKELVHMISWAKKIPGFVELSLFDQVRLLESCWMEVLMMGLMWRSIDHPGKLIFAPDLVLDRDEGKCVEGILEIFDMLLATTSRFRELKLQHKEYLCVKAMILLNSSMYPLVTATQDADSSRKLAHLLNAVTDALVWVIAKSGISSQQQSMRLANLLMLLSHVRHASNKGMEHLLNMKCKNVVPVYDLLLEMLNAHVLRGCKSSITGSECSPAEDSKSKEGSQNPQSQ
Chain of Estrogen receptor (Homo sapiens) (P03372 whole entry, looked up): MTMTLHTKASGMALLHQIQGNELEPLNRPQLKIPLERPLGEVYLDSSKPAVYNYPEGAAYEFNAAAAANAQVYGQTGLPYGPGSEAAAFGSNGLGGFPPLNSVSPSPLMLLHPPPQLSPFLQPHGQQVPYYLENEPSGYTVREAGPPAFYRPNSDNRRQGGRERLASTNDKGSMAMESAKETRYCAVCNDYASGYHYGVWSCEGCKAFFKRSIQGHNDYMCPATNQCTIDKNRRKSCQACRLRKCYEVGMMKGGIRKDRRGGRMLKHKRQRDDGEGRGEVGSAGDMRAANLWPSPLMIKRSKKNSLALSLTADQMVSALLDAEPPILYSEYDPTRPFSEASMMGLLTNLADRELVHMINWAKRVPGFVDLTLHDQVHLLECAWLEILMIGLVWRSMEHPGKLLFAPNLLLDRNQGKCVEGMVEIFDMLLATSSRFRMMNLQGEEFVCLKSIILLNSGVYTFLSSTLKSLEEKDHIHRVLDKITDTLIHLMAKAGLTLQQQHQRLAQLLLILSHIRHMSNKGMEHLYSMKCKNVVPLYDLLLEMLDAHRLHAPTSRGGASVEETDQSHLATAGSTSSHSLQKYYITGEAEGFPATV
Chain of Thyrotropin-releasing hormone receptor (Homo sapiens) (P34981 whole entry, looked up): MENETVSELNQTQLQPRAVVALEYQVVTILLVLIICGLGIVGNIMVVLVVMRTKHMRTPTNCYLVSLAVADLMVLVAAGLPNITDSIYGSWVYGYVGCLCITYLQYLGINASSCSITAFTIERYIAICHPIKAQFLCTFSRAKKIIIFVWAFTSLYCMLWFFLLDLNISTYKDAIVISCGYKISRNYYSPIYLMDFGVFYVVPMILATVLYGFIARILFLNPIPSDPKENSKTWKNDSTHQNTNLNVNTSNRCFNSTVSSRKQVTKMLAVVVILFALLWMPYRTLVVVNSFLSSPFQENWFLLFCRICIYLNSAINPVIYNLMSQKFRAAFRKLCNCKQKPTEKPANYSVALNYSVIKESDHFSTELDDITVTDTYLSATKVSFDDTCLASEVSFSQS
Chain of Thyrotropin receptor (Homo sapiens) (P16473 whole entry, looked up): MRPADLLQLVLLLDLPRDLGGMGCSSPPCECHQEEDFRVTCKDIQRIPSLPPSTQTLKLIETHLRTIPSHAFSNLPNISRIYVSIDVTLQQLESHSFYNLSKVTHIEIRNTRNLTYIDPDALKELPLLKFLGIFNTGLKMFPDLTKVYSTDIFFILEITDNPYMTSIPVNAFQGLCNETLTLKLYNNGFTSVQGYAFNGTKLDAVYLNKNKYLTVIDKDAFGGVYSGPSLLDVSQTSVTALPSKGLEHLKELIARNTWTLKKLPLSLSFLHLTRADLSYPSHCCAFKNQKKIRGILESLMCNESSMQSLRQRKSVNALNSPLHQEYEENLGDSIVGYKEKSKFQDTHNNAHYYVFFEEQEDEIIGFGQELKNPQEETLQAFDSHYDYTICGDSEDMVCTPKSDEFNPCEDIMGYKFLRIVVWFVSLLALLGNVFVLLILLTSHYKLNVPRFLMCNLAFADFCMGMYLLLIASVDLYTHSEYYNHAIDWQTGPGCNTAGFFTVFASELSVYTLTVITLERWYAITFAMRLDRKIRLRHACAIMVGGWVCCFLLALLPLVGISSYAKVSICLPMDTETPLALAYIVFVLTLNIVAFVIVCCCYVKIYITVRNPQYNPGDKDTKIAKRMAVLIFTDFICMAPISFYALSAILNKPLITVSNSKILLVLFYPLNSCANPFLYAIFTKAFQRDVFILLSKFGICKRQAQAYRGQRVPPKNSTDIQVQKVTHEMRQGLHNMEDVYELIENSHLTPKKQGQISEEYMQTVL
Chain of Progesterone receptor (Homo sapiens) (P06401 whole entry, looked up): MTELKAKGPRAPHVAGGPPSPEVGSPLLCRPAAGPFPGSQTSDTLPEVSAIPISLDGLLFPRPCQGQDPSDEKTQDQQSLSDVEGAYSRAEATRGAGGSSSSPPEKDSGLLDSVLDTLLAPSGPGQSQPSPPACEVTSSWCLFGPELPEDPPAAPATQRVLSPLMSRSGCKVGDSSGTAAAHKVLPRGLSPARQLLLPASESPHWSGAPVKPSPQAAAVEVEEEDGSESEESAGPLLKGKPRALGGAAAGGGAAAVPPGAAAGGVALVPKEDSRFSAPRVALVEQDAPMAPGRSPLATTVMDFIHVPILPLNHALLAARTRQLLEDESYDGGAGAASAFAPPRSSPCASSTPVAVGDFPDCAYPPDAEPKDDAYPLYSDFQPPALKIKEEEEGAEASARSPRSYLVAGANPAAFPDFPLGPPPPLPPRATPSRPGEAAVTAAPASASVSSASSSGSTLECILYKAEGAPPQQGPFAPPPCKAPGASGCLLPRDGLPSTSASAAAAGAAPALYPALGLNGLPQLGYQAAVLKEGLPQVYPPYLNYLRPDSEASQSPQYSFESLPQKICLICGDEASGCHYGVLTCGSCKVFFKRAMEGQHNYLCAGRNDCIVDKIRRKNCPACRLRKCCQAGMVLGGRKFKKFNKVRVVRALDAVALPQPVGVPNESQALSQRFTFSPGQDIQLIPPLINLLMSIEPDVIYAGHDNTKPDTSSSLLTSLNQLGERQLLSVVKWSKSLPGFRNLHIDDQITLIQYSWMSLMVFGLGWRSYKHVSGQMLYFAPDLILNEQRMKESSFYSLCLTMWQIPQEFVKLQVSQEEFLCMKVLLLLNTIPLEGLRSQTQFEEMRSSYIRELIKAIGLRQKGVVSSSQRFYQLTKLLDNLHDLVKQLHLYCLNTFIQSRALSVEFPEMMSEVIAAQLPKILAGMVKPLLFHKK

`O=C(O)COc1ccccc1`: the Potency result in assay [1], in assay [2], in assay [3], in assay [8], in assay [9] and in assay [10] was “inactive” in each case. The Potency result in [11], in [13] and in [16] was “inactive” in each case. Besides, the compound was classed as inactive in assay [4], in assay [5], in assay [6], in assay [7], in [12] and in [14]. Further, in [15], the result was inactive.

On to `Oc1c(Br)cc(Br)cc1Br`, for which the Potency entry in assay [1], in [2], in assay [8], in assay [9], in assay [11] and in assay [13] was “inactive” each time. Moreover, the Potency entry in assay [17] and in assay [16] was “inactive” throughout. The Potency in [3] was 21.7 µM (active) and inactive. The call in assay [4], in assay [5], in assay [6], in assay [7], in assay [18] and in [14] was inactive. Moreover, the compound was classed as inactive in assay [15].

On to `Nc1nc(N)nc(NC2CC2)n1`, for which the Potency entry in [1], in [2], in assay [3], in [8], in assay [9] and in assay [10] was “inactive” each time. Besides, the Potency entry in assay [11], in assay [13] and in [17] was “inactive” each time. The compound was classed as inactive in [4], in assay [6], in assay [7], in assay [12], in assay [14] and in assay [15].

For the compound `CC(=O)/C=C/c1ccccc1`, the Potency entry in assay [1], in [2], in assay [3], in assay [8], in assay [9] and in assay [10] was “inactive” in each case. Moreover, the Potency result in [11], in assay [13] and in [16] was “inactive” in each case. The compound was classed as inactive in [4], in assay [6], in assay [7], in assay [12], in [18] and in assay [14]. Moreover, the compound was classed as inactive in [15].

Regarding `Nc1cc(Cl)cc(Cl)c1`, the Potency entry in [1], in [2], in [3], in [8], in assay [9] and in assay [10] was “inactive” throughout. The Potency result in [11], in assay [13] and in [17] was “inactive” in each case. Moreover, the result in assay [4], in assay [6], in [7], in assay [12], in assay [18] and in assay [14] was inactive. Besides, the outcome in [15] was inactive.

Take `CCOC(=O)CC(SP(=O)(OC)OC)C(=O)OCC` (centres undefined): the Potency entry in assay [1], in assay [2], in assay [3], in [8], in assay [9] and in assay [10] was “inactive” in each case. Further, the Potency entry in assay [11], in assay [13], in assay [17] and in assay [16] was “inactive” each time. In addition, the outcome in [4], in [6], in assay [7], in [12], in assay [14] and in assay [15] was inactive.

For `CN(C)C(=O)C(c1ccccc1)c1ccccc1`, the Potency entry in assay [1], in assay [2], in assay [3], in assay [8], in assay [9] and in assay [10] was “inactive” each time. Moreover, the Potency entry in [11], in assay [13] and in [16] was “inactive” in each case. For the same compound, the outcome in assay [4], in assay [12], in assay [14] and in [15] was inactive.

As for `O=[N+]([O-])c1ccc(Cl)cc1`, the Potency entry in assay [1], in assay [2], in assay [3], in assay [8], in [9] and in [10] was “inactive” each time. In addition, the Potency entry in assay [11], in assay [13] and in assay [16] was “inactive” throughout. For the same compound, the compound was called inactive in assay [4], in assay [6], in [7], in assay [12], in assay [18] and in [14]. In assay [15], the compound was classed as inactive.

Turning to `CN(C)CCC#N`, the Potency entry in [1], in assay [2], in assay [3], in assay [8], in assay [9] and in [10] was “inactive” throughout. Further, the Potency entry in assay [11], in assay [13], in assay [17] and in assay [16] was “inactive” each time. Further, the compound was classed as inactive in [4], in [5], in assay [12], in assay [14] and in assay [15].

The record behind these values is PubChem BioAssay (Tox21).
